Source: PubChem BioAssay (NCATS)
Where “and” joins values, the source holds several entries; their conditions need not be identical. Equal values may be shown once. Inconclusive results are not listed. Where a call stands in place of a potency, no number is given. A number with no mark means an inactive call. Calls of active or inactive are those of the source. Calls follow the shape of the dose curve; as a rule, active = well fitted curve in the direction sought with a large enough effect; inconclusive = small, poorly fitted or top-dose-only effect, or another doubt; inactive = no such curve, though single readings can be large; an effect the other way counts as inactive or inconclusive.

How the values were obtained:
[1] = target: Cytochrome P450 3A7 (Homo sapiens) (UniProt P24462); experiment: Cytochrome P450 family 3 subfamily A member 7 (CYP3A7) small molecule antagonists: luciferase biochemical qHTS assay (AID 1963596); also: nearly all actives have a fitted effect of over 40% in size; also: potency is read from the fitted curve at half-maximal effect
Sequence of Cytochrome P450 3A7 (Homo sapiens) (P24462 whole entry, looked up): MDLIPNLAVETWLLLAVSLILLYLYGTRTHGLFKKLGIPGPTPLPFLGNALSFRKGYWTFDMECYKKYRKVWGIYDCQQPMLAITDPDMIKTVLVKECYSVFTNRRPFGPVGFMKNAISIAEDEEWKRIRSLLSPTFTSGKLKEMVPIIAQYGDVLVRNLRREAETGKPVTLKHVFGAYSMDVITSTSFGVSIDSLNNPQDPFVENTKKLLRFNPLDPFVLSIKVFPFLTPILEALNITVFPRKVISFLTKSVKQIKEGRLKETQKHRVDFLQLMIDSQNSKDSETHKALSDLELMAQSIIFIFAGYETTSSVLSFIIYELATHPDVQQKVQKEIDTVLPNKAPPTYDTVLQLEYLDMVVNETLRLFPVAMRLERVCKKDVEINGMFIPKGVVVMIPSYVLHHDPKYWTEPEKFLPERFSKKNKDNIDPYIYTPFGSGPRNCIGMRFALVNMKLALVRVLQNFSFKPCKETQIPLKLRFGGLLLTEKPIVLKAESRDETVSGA
Procedure, shortened: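 Enzyme-substrate mix + cpd (DMSO), 10 min RT; + NADPH regen system, 1 h RT; + luciferin detection reagent, 20 min RT; luminescence read. Proluciferin substrate, P450-Glo format, 1536-well qHTS.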

[2] = Viability qHTS for spleen associated tyrosine kinase inhibitor (SYKi) naive MV4-11 cells (AID 1963823); also: nearly all actives have a fitted effect of over 40% in size
Procedure, shortened: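 CellTiter-Glo luminescence, 10 min room-temperature incubation, gave viability. Cells: naive MV4-11 (500/well), treated 72 hr at 37 C, 5% CO2.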

[3] = Cellular viability qHTS for adrenocortical cancer (ACC) cell line SW-13 (AID 1963989); conditions: SW-13 ACC cells viability, CellTiter-Glo, 48 h; activity (max response): hits give low values;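 also: cells grown in serum-free medium with ITS supplement; nearly all actives have a fitted effect of over 65% in size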
Procedure, shortened: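 48 h treatment, SW-13 in ITS/DMEM serum-free; doses up to 46 uM; readout CellTiter-Glo luminescence; curve fit four-parameter logistic.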

[4] = Cellular viability qHTS for adrenocortical cancer (ACC) cell line NCI-H295R (AID 1963990); also: nearly all actives have a fitted effect of over 60% in size
Procedure, shortened: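 Compound titrations (up to 46 uM final) are applied to NCI-H295R cultures for 48 h at 37C. Viable cell number is estimated by CellTiter-Glo signal, normalised to DMSO and doxorubicin controls.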

[5] = Viability qHTS for spleen associated tyrosine kinase inhibitor (SYKi) drug resistant MV4-11 cells (AID 1963824); also: nearly all actives have a fitted effect of over 35% in size; also: potency is read from the fitted curve at half-maximal effect
Procedure, shortened: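 CellTiter-Glo luminescence, read 10 min after reagent addition, reports viability after a 72 hr compound exposure. Cells are an MV4-11 line made resistant to SYK inhibition, seeded at 500 per well onto compound-containing plates.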

[6] = Quantitative highthroughput screen to assess conditional lethalithy of NOMO1 cells grown in RPMI1640 with untreated serum (RPMI+s) (AID 1963876); also: nearly all actives have a fitted effect of over 35% in size
Procedure, shortened: (§1)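 Each medium arm—HPLM with 10% dialyzed FBS, or RPMI1640 with 5 mM glucose and 10% untreated or dialyzed FBS—was screened against an 11-point, 3-fold compound titration for 48 h at 37 °C, with CellTiter-Glo luminescence as endpoint.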

[7] = Quantitative highthroughput screen to assess conditional lethalithy of NOMO1 cells grown in RPMI1640 with dialyzed fetal bovine serum (RPMI+ds) (AID 1963877); also: series mostly up to about 46 µM; nearly all actives have a fitted effect of over 30% in size
Procedure, shortened: as §1

[8] = Quantitative highthroughput screen to assess conditional lethalithy of NOMO1 cells grown in Human Plasma-Like Medium with dialyzed fetal bovine serum (HPLM+ds) (AID 1963878); also: nearly all actives have a fitted effect of over 35% in size
Procedure, shortened: as §1

[9] = Quantitative highthroughput screen to assess conditional lethalithy of P12 Ichikawa cells grown in Human Plasma-Like Medium with dialyzed fetal bovine serum (HPLM+ds) (AID 1963879); conditions: Potency: viability; also: series mostly up to about 46 µM; nearly all actives have a fitted effect of over 35% in size
Procedure, shortened: as §1

[10] = Quantitative highthroughput screen to assess conditional lethalithy of P12 Ichikawa cells grown in RPMI1640 with dialyzed fetal bovine serum (RPMI+ds) (AID 1963880); conditions: Potency: P12-Ichikawa viability; also: nearly all actives have a fitted effect of over 35% in size
Procedure, shortened: as §1

[11] = Quantitative highthroughput screen to assess conditional lethalithy of P12 Ichikawa cells grown in RPMI1640 with untreated serum (RPMI+s) (AID 1963881); conditions: Potency: viability
Procedure, shortened: as §1

[12] = Quantitative highthroughput screen to assess conditional lethalithy of SEM cells grown in Human Plasma-Like Medium with dialyzed fetal bovine serum (HPLM+ds) (AID 1963882)
Procedure, shortened: as §1

[13] = Quantitative highthroughput screen to assess conditional lethalithy of SEM cells grown in RPMI1640 with unreated serum (RPMI+s) (AID 1963883); also: nearly all actives have a fitted effect of over 35% in size
Procedure, shortened: as §1

[14] = Quantitative highthroughput screen to assess conditional lethalithy of SEM cells grown in RPMI1640 with dialyzed fetal bovine serum (RPMI+ds) (AID 1963884)
Procedure, shortened: as §1

CC1(C)[C@@H](OC(=O)CCC(=O)O)CC[C@]2(C)[C@H]3C(=O)C=C4[C@@H]5C[C@@](C)(C(=O)O)CC[C@]5(C)CC[C@@]4(C)[C@]3(C)CC[C@@H]12
Potency [1]: inactive | Potency [2]: inactive | activity (max response) [3]: 2.49% | Potency [4]: inactive

CN(C)C(=O)C(=O)c1cn(C)c2cc(Cl)c(C(=O)N3CCC(Cc4ccc(F)cc4)CC3)cc12
Potency [1]: inactive | Potency [5]: 8.2 µM (active)

O=C(O)CN(CCOCCOCCN(CC(=O)O)CC(=O)O)CC(=O)O
activity change, negative = inhibition [1]: 3.38% [at 0.91 µM] | viability (% of control) [2]: 65.2% [at 0.588 µM] | activity (max response) [3]: -1% | activity change, negative = viability loss [4]: -8.55% [at 0.587 µM]

CCn1c2ccccc2c2cc(Nc3ccnc(NCCCN4CCOCC4)n3)ccc21
Potency [1]: inactive | Potency [5]: 2.59 µM (active)

CN(C)C/C=C(/c1ccc(Br)cc1)c1cccnc1
Potency [1]: inactive | Potency [2]: inactive | activity (max response) [3]: 3.23% | Potency [4]: inactive

CC#CC(=O)Nc1ccc2ncnc(Nc3cccc(Br)c3)c2c1
Potency [1]: inactive | Potency [5]: 1.46 µM (active) and 580 nM (active)

CN1CCc2cc(Cl)c(O)cc2[C@@H](c2cccc3c2OCC3)C1
Potency [1]: inactive | Potency [5]: 11.6 µM (active)

CNS(=O)(=O)Cc1ccc2[nH]cc(CCN(C)C)c2c1
Potency [1]: inactive | Potency [5]: inactive | Potency [6]: inactive | Potency [7]: inactive | Potency [8]: inactive | Potency [9]: inactive | Potency [10]: inactive | Potency [11]: inactive | Potency [12]: inactive | Potency [13]: inactive | Potency [14]: inactive | activity (max response) [3]: 3.13%

Cc1cnn(-c2ccccc2)c1NC(=O)COCc1ccccc1
Potency [1]: inactive | Potency [5]: inactive

Cc1onc(-c2ccccc2)c1C(=O)N1CCN(c2ccc([N+](=O)[O-])cc2Cl)CC1
Potency [1]: inactive | Potency [5]: 13 µM (active)

Cc1c(C(=O)Nc2ccc(N3CC(C)OC(C)C3)nc2)cccc1-c1ccc(OC(F)(F)F)cc1 (centres undefined)
Potency [1]: inactive | Potency [5]: 10.3 µM (active)

O=C(O)CNC(=O)c1ccccc1I
Potency [1]: inactive | Potency [5]: inactive

COc1cc2ncnc(Nc3cccc(I)c3)c2cc1OC
Potency [1]: inactive | Potency [5]: 2.91 µM (active) and 13 µM (active)

CC(C)c1cc2c(N3CCN(C4=NCC(C)(C)S4)CC3)ncnc2s1
Potency [1]: inactive | Potency [5]: 5.8 µM (active)

CC(C)c1cccc(C(C)C)c1NC(=O)Nc1ccc(Sc2ccc([N+](=O)[O-])cc2)cc1
Potency [1]: inactive | Potency [5]: 5.17 µM (active)

CN1CCc2nc(C(=O)N[C@@H]3C[C@@H](C(=O)N(C)C)CC[C@@H]3NC(=O)C(=O)Nc3ccc(Cl)cn3)sc2C1
Potency [1]: inactive | Potency [5]: inactive

COc1ccc(NC(=O)N2CCc3c2ccc2ccccc32)cc1N1CCN(C)CC1
Potency [1]: inactive | Potency [5]: 8.2 µM (active)

O=C(NCc1ccccc1)c1ccc2c(=O)n(-c3cccc(C(F)(F)F)c3)c(=S)[nH]c2c1
Potency [1]: inactive | Potency [5]: inactive

O=C(Nc1nc2ccccc2n1CCc1ccccc1)c1ccccc1
Potency [1]: inactive | Potency [5]: inactive

FC(F)(F)c1ccccc1-c1cc(C(F)(F)F)c2nc(C3=NOC4(CCCCC4)C3)[nH]c2c1
Potency [1]: inactive | Potency [5]: 16.4 µM (active)

c1ccc(N2CCN(CCc3nn[nH]n3)CC2)cc1
Potency [1]: inactive | Potency [5]: inactive

CN(C)c1nc(NC2CCC(NC(=O)c3ccc(F)c(F)c3)CC2)nc2ccccc12 (centres undefined)
Potency [1]: inactive | Potency [5]: 0.82 µM (active)

CCNC(=O)N1CCCN(c2ccc(C(=O)NCCc3ccc(Cl)cc3Cl)cc2NC(=O)c2cccc(Cl)c2)CC1
Potency [1]: inactive | Potency [5]: 20.6 µM (active)

c1ccc(C(OC2CCN(CCCc3nn[nH]n3)CC2)c2ccccc2)cc1
Potency [1]: inactive | Potency [5]: inactive

N[C@@H](CC(=O)N1CCn2c(nnc2C(F)(F)F)C1)Cc1[nH]nc2c(F)c(F)ccc12
Potency [1]: inactive | Potency [5]: inactive

CC(CNS(=O)(=O)C(C)C)c1ccc(-c2ccc(C#N)cc2)cc1 (centres undefined)
Potency [1]: inactive | Potency [5]: 2.59 µM (active)

C[C@]12C=CC(=O)C=C1CC[C@@H]1[C@@H]2[C@@H](O)C[C@@]2(C)[C@H]1CC[C@]2(O)C(=O)COC(=O)CCC(=O)O
Potency [1]: inactive | Potency [5]: inactive

CCCN1CCC(c2cccc(S(C)(=O)=O)c2)CC1
Potency [1]: inactive | Potency [5]: inactive

COc1ccc(Sc2ccc(NC(=O)c3ccccc3Cl)cc2C#N)cc1
Potency [1]: inactive | Potency [5]: 25.9 µM (active)

Nc1ccc(C(=O)Nc2ccccc2N)cc1
Potency [1]: 17.4 µM (active) | Potency [5]: 7.5 µM (active)

CN1CCN(C2=Nc3ccccc3Nc3ccc(O)cc32)CC1
Potency [1]: inactive | Potency [5]: inactive

CCCN1CCC[C@@H](c2cccc(S(C)(=O)=O)c2)C1
Potency [1]: inactive | Potency [5]: 10.3 µM (active)

CC(C)CCC(=O)CC1c2ccccc2C(=O)N1c1ccc2ccc(Cl)nc2n1 (centres undefined)
Potency [1]: inactive | Potency [5]: inactive

C[C@H]1CO[C@@H]2Cn3cc(C(=O)NCc4ccc(F)cc4F)c(=O)c(O)c3C(=O)N12
Potency [1]: inactive | Potency [5]: 7.31 µM (active)

Cn1c(N2CCCCS2(=O)=O)nc(C(=O)NCc2ccc(F)cc2)c(O)c1=O
Potency [1]: inactive | Potency [5]: inactive | Potency [6]: inactive | Potency [7]: inactive | Potency [8]: inactive | Potency [9]: inactive | Potency [10]: inactive | Potency [11]: inactive | Potency [12]: inactive | Potency [13]: inactive | Potency [14]: inactive

Cn1c2ccc(NC(=O)c3ccccc3)cc2c(=O)n2nc(C(=O)O)cc12
Potency [1]: inactive | Potency [5]: inactive

NC(=O)c1ccccc1O
Potency [1]: inactive | Potency [5]: inactive

CCCNc1ccc2ncc(-c3ccc4[nH]ncc4c3)n2n1
Potency [1]: inactive | Potency [5]: 0.0116 µM (active)

O=C(N[C@@H]1CCCc2c1cnn2-c1ccc(F)cc1F)c1ccccn1
Potency [1]: inactive | Potency [5]: 14.6 µM (active)

C[N+]1(CC2COC(c3ccccc3)(c3ccccc3)O2)CCCCC1 (centres undefined)
Potency [1]: inactive | Potency [5]: 10 µM (active)

COC(=O)c1ccc2c(c1)nc(NC(=O)c1ccccc1)n2CCCc1ccccc1
Potency [1]: inactive | Potency [5]: inactive

COc1cc(OC)c(NC(=O)c2ccc(Cc3cc4c(cc3C)C(C)(C)CCC4(C)C)o2)c(OC)c1
Potency [1]: inactive | Potency [5]: 11.6 µM (active)
